Measurements from the supplement of paper PMC7411054.
Counter-ions that a name gives are not always drawn.

How the values were obtained:
Settings in all cases: treatment time: 24 h
[1] = test system: A549-ACTB-RAB5A; assay: lowest phenotypically active concentration; higher = less potent
Summary of the method: (§1)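 Fifteen reporter lines derived from A549, HepG2 and WPMY1 cells by gene editing, carrying BFP for segmentation plus GFP and RFP/FusionRed markers, were exposed to 0.3, 1, 3 or 9 µM for 24 h in four wells each and imaged live. Live-cell features from each well were normalised to solvent control wells. A well set counted as deviating when ≥3 of 4 wells lay beyond the 95th percentile of control Euclidean distances, and as reproducible when the median replicate Pearson correlation exceeded the 95th percentile of non-replicates. Phenotypic activity was assigned only when both criteria were met.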

[2] = test system: A549-CANX-COX4; assay: as above
Summary of the method: as §1

[3] = test system: A549-GM130-SQSTM1; assay: as above
Summary of the method: as §1

[4] = test system: A549-TP53BP1-CLTA; assay: as above
Summary of the method: as §1

[5] = test system: A549-TUBA1B-RELA; assay: as above
Summary of the method: as §1

[6] = test system: HepG2-GM130-SQSTM1; assay: as above
Summary of the method: as §1

[7] = test system: A549-ACTB-RAB5A; assay: phenotypically active (imaging signature differs from DMSO and reproducible) at any of 0.3-9 uM (binary (1 = active, 0 = inactive)); higher = active
Summary of the method: as §1

[8] = test system: A549-CANX-COX4; assay: as above
Summary of the method: as §1

[9] = test system: A549-GM130-SQSTM1; assay: as above
Summary of the method: as §1

[10] = test system: A549-TP53BP1-CLTA; assay: as above
Summary of the method: as §1

[11] = test system: A549-TUBA1B-RELA; assay: as above
Summary of the method: as §1

[12] = test system: HepG2-ACTB-RAB5A; assay: as above
Summary of the method: as §1

[13] = test system: HepG2-CANX-COX4; assay: as above
Summary of the method: as §1

[14] = test system: HepG2-GM130-SQSTM1; assay: as above
Summary of the method: as §1

[15] = test system: HepG2-TP53BP1-CLTA; assay: as above
Summary of the method: as §1

[16] = test system: HepG2-TUBA1B-RELA; assay: as above
Summary of the method: as §1

[17] = test system: WPMY1-CANX-COX4; assay: as above
Summary of the method: as §1

[18] = test system: WPMY1-GM130-SQSTM1; assay: as above
Summary of the method: as §1

[19] = test system: WPMY1-TP53BP1-CLTA; assay: as above
Summary of the method: as §1

[20] = test system: WPMY1-TUBA1B-RELA; assay: as above
Summary of the method: as §1

Row | SMILES | lowest phenotypically active concentration [1] [µM] | lowest phenotypically active concentration [2] [µM] | lowest phenotypically active concentration [3] [µM] | lowest phenotypically active concentration [4] [µM] | lowest phenotypically active concentration [5] [µM] | lowest phenotypically active concentration [6] [µM] | phenotypically active [7] | phenotypically active [8] | phenotypically active [9] | phenotypically active [10] | phenotypically active [11] | phenotypically active [12] | phenotypically active [13] | phenotypically active [14] | phenotypically active [15] | phenotypically active [16] | phenotypically active [17] | phenotypically active [18] | phenotypically active [19] | phenotypically active [20]
1 | COc1cc2c(cc1O)CC[C@@H]1[C@@H]2CC[C@]2(C)[C@@H](O)CC[C@@H]12 [2-methoxyestradiol] | 1 | 1 | 1 | 1 | 1 | 3 | 1 (active) | 1 (active) | 1 (active) | 1 (active) | 1 (active) | 1 (active) | 1 (active) | 1 (active) | 1 (active) | 1 (active) | 1 (active) | 0 (inactive) | 1 (active) | 1 (active)
2 | Cc1cc2c(F)c(Oc3ncnn4cc(OC[C@@H](C)O)c(C)c34)ccc2[nH]1 [brivanib] | 9 | 9 | 9 | 9 | 9 | 9 | 1 (active) | 1 (active) | 1 (active) | 1 (active) | 1 (active) | 1 (active) | 1 (active) | 1 (active) | 1 (active) | 1 (active) | 1 (active) | 0 (inactive) | 1 (active) | 1 (active)
3 | CCCCc1oc2ccccc2c1C(=O)c1cc(I)c(OCCN(CC)CC)c(I)c1 [amiodarone] | 3 | 9 | 9 | 9 | 3 | 9 | 1 (active) | 1 (active) | 1 (active) | 1 (active) | 1 (active) | 1 (active) | 1 (active) | 1 (active) | 1 (active) | 1 (active) | 1 (active) | 1 (active) | 1 (active) | 1 (active)
4 | N#CC[C@@H](C1CCCC1)n1cc(-c2ncnc3[nH]ccc23)cn1 [ruxolitinib-(S)] | 3 | 9 | 9 | 9 | 9 | 9 | 1 (active) | 1 (active) | 1 (active) | 1 (active) | 1 (active) | 0 (inactive) | 1 (active) | 1 (active) | 1 (active) | 1 (active) | 1 (active) | 0 (inactive) | 0 (inactive) | 1 (active)
5 | CC(=O)NC1=NN(C(C)=O)C(C)(c2ccccc2)S1 (stereo not given) | 3 | 3 | 9 | 9 | 3 | 9 | 1 (active) | 1 (active) | 1 (active) | 1 (active) | 1 (active) | 1 (active) | 1 (active) | 1 (active) | 1 (active) | 1 (active) | 1 (active) | 1 (active) | 1 (active) | 1 (active)
6 | O=C1c2ccccc2-c2nc3nonc3nc21 | 3 | 1 | 3 | 3 | 3 | 3 | 1 (active) | 1 (active) | 1 (active) | 1 (active) | 1 (active) | 1 (active) | 1 (active) | 1 (active) | 1 (active) | 1 (active) | 1 (active) | 0 (inactive) | 0 (inactive) | 1 (active)
7 | COc1cc(O)cc(O)c1C(=O)/C=C/c1ccccc1 [Cardamonin] | 9 | 9 | 9 | 9 | 9 | 3 | 1 (active) | 1 (active) | 1 (active) | 1 (active) | 1 (active) | 1 (active) | 1 (active) | 1 (active) | 0 (inactive) | 1 (active) | 1 (active) | 1 (active) | 1 (active) | 1 (active)
8 | COc1cc2nc(N3CCN(C(=O)C4COc5ccccc5O4)CC3)nc(N)c2cc1OC (stereo not given) [doxazosin] | 9 | 9 | 9 | 9 | 3 | 9 | 1 (active) | 1 (active) | 1 (active) | 1 (active) | 1 (active) | 1 (active) | 0 (inactive) | 1 (active) | 1 (active) | 1 (active) | 1 (active) | 1 (active) | 1 (active) | 0 (inactive)
9 | CN1CCN(C(=O)CN[C@H]2C[C@@H]2c2ccc(OCc3ccccc3)cc2)CC1 [RN 1 dihydrochloride] | 3 | 9 | 9 | 9 | 3 | 3 | 1 (active) | 1 (active) | 1 (active) | 1 (active) | 1 (active) | 1 (active) | 0 (inactive) | 1 (active) | 1 (active) | 1 (active) | 1 (active) | 1 (active) | 1 (active) | 1 (active)
10 | CNC(=O)c1cc(Oc2ccc(NC(=O)Nc3ccc(Cl)c(C(F)(F)F)c3)cc2)ccn1 [sorafenib] | 3 | 9 | 9 | ≤ 0.3 | 9 | 3 | 1 (active) | 1 (active) | 1 (active) | 1 (active) | 1 (active) | 1 (active) | 1 (active) | 1 (active) | 1 (active) | 1 (active) | 1 (active) | 1 (active) | 0 (inactive) | 1 (active)
